TROY NFkB inh: inhibitors of TROY-dependent NF-kB signaling; 0.98% of 360,000 active; inhibition, % at 10 µM; AID 1347056; Q293 LMP1-TROYcd NF-kB luciferase reporter, 4 h;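 active means compounds whose plate-normalised and pattern-corrected inhibition of the luciferase reporter signal at the single screening dose is 50% or more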
Peg3 promoter: inhibitors of Peg3 promoter; AID 588405; inhibition, % at 20 µM; HeLa PEG-Prom luciferase reporter, luminescence, overnight; 1.7% of 360,000 active;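 active means inhibition of at least 50% at 20 µM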
Shn3 inh set2: reduces Shn3 3'UTR luciferase signal in osteoblasts | Clone20 osteoblast Shn3 3'UTR firefly luciferase, 24 h | inhibition, % at 12.5 µM | 0.52% of 360,000 active | AID 588674;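 active means mean inhibition of at least 75% with every replicate also reaching 75%; inconclusive means mean inhibition at least 75% but some replicate below; inactive means mean inhibition below 75%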;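 further: 0% = median of neutral control wells and 100% = pilot-screen positive control compound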
LMP1 NFkB inh: Epstein-Barr LMP1 NF-kappaB reporter inhibition | AID 504558 | inhibition, % at 12.5 µM | LMP1-induced NF-kappaB luciferase reporter cells, luminescence | 0.69% of 350,000 active; in the data active means inhibition above about 41%; inconclusive means no clear call, values can overlap the other calls;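 further: 0% = neutral control wells and 100% = reference inhibitor control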
TWEAK Fn14 block: TWEAK-Fn14 signaling inhibition; 2% of 360,000 active; AID 1159606; inhibition, % at 10 µM; TWEAK-stimulated Fn14 reporter cells, luciferase luminescence, 8 h; in the data active means inhibition above about 50%
MITF TRPM1 inh: inhibitors of MITF-driven TRPM1 promoter in melanoma cells; SK-MEL-5 TRPM1 promoter luciferase, 24 h; inhibition, % at 12.5 µM; 0.83% of 330,000 active;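 active means mean inhibition across replicates of 60% or more, whatever share of single replicates reaches that level; inconclusive means some that reach 60%, reason not given; inactive means mean inhibition across replicates below 60%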
* marks the source's active call; other numbers are inactive results; ? = inconclusive; nt = no result given. This is a sample that favours compounds with a hit; in the whole collection about 4.1% have one here.

SMILES	TROY NFkB inh	Peg3 promoter	Shn3 inh set2	LMP1 NFkB inh	TWEAK Fn14 block	MITF TRPM1 inh
COc1cccc(NC(=O)Nc2nc(-c3ccc(OC)c(OC)c3)cs2)c1	70*	105*	75	52*	105*	80*
C[C@]12CCC(O)CC1=CCC1C2CC[C@]2(C)/C(=N\NC(N)=S)CCC12 (stereo partly specified)	15	1	36	19	94*	1
CN1CCN(C(=O)c2ccc(-c3cccs3)s2)CC1	-38	-207	-73	1	2	-94
COc1ccc(S(=O)(=O)NC(C)C(=O)Nc2ccc3c(c2)OCO3)cc1OC (stereo unspecified)	-6	3	-8	-2	-2	-4
O=C(Nc1ccsc1C(=O)O)c1cccc(Oc2ccccc2)c1	53*	-181	-6	-25	53*	-8
CCCN(CCC)c1nc(Cl)nc(NCc2ccco2)n1	7	10	14	4	75*	-37
COC(=O)COc1ccc(-c2nccc(-c3ccccn3)n2)cc1	9	-50	25	20	61*	22
O=C(CSc1nc2[nH]ncc2c(=O)n1-c1ccccc1)c1ccc2c(c1)OCCO2	22	57*	17	-15	34	1
C[C@@H]1COC(=O)[C@H](NC(=O)OCC2c3ccccc3-c3ccccc32)C/C=C\C[C@@H](CC(=O)N(CCO)Cc2ccccc2)C(=O)N1	5	-21	26	-6	8	1
Cc1ccccc1Oc1ccc2c(c1)[C@@H]1C[C@H](N(C)C(=O)NC3CCCCC3)[C@H]([C@H](C)O)C(=O)N1CC2	10	-1	14	9	3	10
COc1ccc(S(=O)(=O)NC(C)C(=O)Nc2ccc3c(c2)OCCO3)cc1OC (stereo unspecified)	8	-1	-4	-8	75*	-8
N/C(=N\OC(=O)c1ccc2ccccc2c1)c1ccccn1	86*	111*	66	56*	96*	36
Cc1ccc(C(=O)Nc2ccc3ncccc3c2)cc1	56*	21	48	45*	94*	48
COc1cccc(N2CC(NC(=O)C(=O)c3c[nH]c4ccccc34)CC2=O)c1 (stereo unspecified)	0	12	3	10	2	20
O=[N+]([O-])c1cc(S(=O)(=O)N2CCCC2)ccc1N/N=C1/CCCc2ccccc21	18	0	26	7	64*	-5
COC(=O)Oc1ccc(/C=C/C(=O)OC(C)C)cc1OC(=O)OC	-19	-73	94*	-14	7	-63
Cc1nnc(SCC(=O)Nc2ccc3c(c2)OCO3)n(N)c1=O	-35	-6	4	-5	19	12
Cc1nn(CCC#N)c2nc(-c3ccccc3)cc(C(F)(F)F)c12	52*	-87	-10	-5	25	-7
O=C(Nc1ccccc1C(=O)O)/C(=C/c1ccc([N+](=O)[O-])cc1)NC(=O)c1ccc(Br)o1	14	4	-3	-8	-12	-7
O=c1[nH]nc(Sc2ncnc3sccc23)n1CCc1ccccc1	22	44	48	20	57*	23
Cc1cc(C)c2nc(SCC(=O)NCC3CCCO3)c(C#N)cc2c1 (stereo unspecified)	-3	9	-12	-10	-16	-1
Cc1cccc(NC(=S)N(CCN2CCOCC2)Cc2cc3cc4c(cc3[nH]c2=O)OCCO4)c1	73*	28	23	-6	67*	4
Cc1cc(NC2CCCC2)n2nc(C)c(-c3ccccc3)c2n1	-31	-127	-17	-23	-31	-91
C=CCNC(=O)C(=O)Nc1ccc2c(c1)N(S(=O)(=O)c1cccs1)CCC2	9	16	10	-12	6	12
c1ccc2c(-c3cccc4nccn34)cncc2c1	31	3	13	nt	52*	nt
SMILES	TROY NFkB inh	Peg3 promoter	Shn3 inh set2	LMP1 NFkB inh	TWEAK Fn14 block	MITF TRPM1 inh
O=C(Nc1ccc2c(c1)OCCO2)C(c1cc2ccccc2o1)N1CCN(c2ccc(C(F)(F)F)cn2)CC1 (stereo unspecified)	86*	-21	-11	nt	88*	nt
Cc1ccc(NC(=O)c2c3c(nc4ccccc24)CCC3)cc1S(=O)(=O)N(C)C	48	21	6	7	71*	30
COc1ccccc1N(C)S(=O)(=O)c1ccc(C(=O)Nc2cc(F)ccc2C)cc1	28	15	83*	-7	-11	12
Cn1cccc1/C=N/NC(=O)c1sc2ccccc2c1Cl	nt	-242	-36	-2	51*	-39
Cc1ccc(P(=O)(CSC(=N)N)c2ccc(C)cc2)cc1	14	-29	-12	-19	30	7
COc1ccc(/C=N/N2CCN(c3ccccc3)CC2)cc1Br	-11	-20	-5	-9	-17	-16
COc1ccc2cc(C#N)c(SCC(=O)N3CC(=O)Nc4ccccc43)nc2c1	-4	23	9	5	-2	-8
Cc1csc(=Nc2c(C)n(C)n(-c3ccccc3)c2=O)n1Cc1ccccc1	1	3	7	-6	1	3
Cc1[nH]c(C)c(S(=O)(=O)Nc2ccc(OC(F)(F)F)cc2)c1C(=O)N1CCCCC1	1	0	2	-5	-8	9
Cc1nc2ccccc2c2c1CC(C(C)(Cl)Br)O2 (stereo unspecified)	27	6	90*	18	7	26
CN(C)S(=O)(=O)c1ccc(NC(=O)c2ccccn2)cc1	-7	-176	-59	-9	16	-47
Brc1ccc(CNc2ccc3ncccc3c2)cc1	3	-357	-1	-20	35	-4
CCOC(=O)C1=C(C)NC(=O)C(C#N)C1c1ccco1 (stereo unspecified)	-12	-3	-14	4	12	5
CN(C)CCn1c(=O)n(Cc2ccccc2)c(=O)c2c3c(sc21)CCCCC3	7	10	14	3	23	7
Cc1nn(-c2ccccc2)c(C)c1/C=N/n1c(-c2ccc(Cl)cc2)n[nH]c1=S	12	53*	11	3	-23	4
O=C(COC(=O)/C=C/c1ccccc1)NCCc1ccc(F)cc1	5	13	-36	34	1	1
Cc1cc(C)c(C(=O)/C=C/C=C/c2ccccc2)c(=O)[nH]1	-12	-32	-7	7	11	-14
CC(=O)N[C@H](Cc1c[nH]c2ccccc12)C(=O)O	10	-7	3	3	-7	-5
CCN=c1scc(C)n1/N=C/c1cc(Br)c(O)c(OC)c1	58*	-22	-4	0	-26	-17
Cc1cnc2c(c1)C(=O)c1ccccc1-2	10	-17	-19	-3	13	-11
O=C(Cc1c(Cl)cccc1Cl)N/N=C/c1cccnc1	10	-8	-18	6	-1	3

High-throughput results: PubChem, several laboratories
